Activity calls are given as the source filed them. No rule for the calls is given here.
Target: Thyrotropin receptor (Homo sapiens) (UniProt P16473)
Experiment: Concentration-response assay for antagonists of the thyroid stimulating hormone receptor: ELISA activity detection
Settings: HEK293-TSHR, TSH-induced cAMP, ELISA chemiluminescence
Description: TSH is an alpha/beta heterodimeric glycoprotein hormone secreted from the anterior pituitary gland which belongs to the glycoprotein hormone family. The actions of TSH are mediated by a seven-transmembrane receptor, which upon TSH binding couples preferentially to the G-alpha (s) protein (Gs), resulting in activation of adenylate cyclase and increase in cyclic adenosine 3', 5' monophosphate (cAMP). The TSH receptor (THSR) is mainly expressed in thyroid follicular cells and regulates their growth and function. This cell based assay was conducted on a TSHR transfected HEK 293 cell line, measuring cAMP stimulation using antibody-based Homogeneous Time Resolved Fluorescence (HTRF). Our goal is to identify small molecules that will inhibit (antagonize) the thyroid-stimulating hormone receptor (TSHR), a member of the 7 transmembrane-spanning receptor (7TMR) family of cell surface receptors. TSHR-mediated hyperthyroidism is important in thyroid pathology. The development of small molecule antagonists of TSHR may lead to therapeutic approaches for TSHR-mediated hyperthyroidism caused by constitutively activating mutations or stimulating auto-antibodies associated with Graves' disease. Graves' disease is the leading cause of hyperthyroidism and is caused by autoantibodies that stimulate TSHR (TsAbs) causing thyroid growth and unregulated overproduction of thyroid hormones and existing treatments have liabilities (agranulocytosis). In addition, TSHRs are known to be expressed in multiple extrathyroidal tissues including bone, brain, kidney, testis, fat and cells of the immune system but the role of the TSHR in these tissues is not clear. Therefore, TSHR antagonists/inverse agonists could be used as probes of extrathyroidal TSHR function. Finally, TSHR inverse agonists, which are a subclass of antagonists that inhibit agonist-independent (or basal or constitutive) TSHR signaling, could be used to inhibit TSH-independent signaling in patients with recurrent or metastatic thyroid cancer who are receiving thyroid hormone to suppress TSH. A confirmatory assay of TSHR antagonists was conducted on a HEK 293 cell line stably expressing the TSHR, using an orthogonal detection technology to measure cAMP stimulation: an ELISA based cAMP competition assay using cAMP-Screen Direct System (Applied Biosystems, Foster City, CA).
Transiently transfected HEK-EM 293 cells or cells stably expressing TSHRs were seeded into 96-well plates at a density of 7 x10^4 cells per well in DMEM containing 10% FBS. Cells were cultured for 24 h before incubation for 20 min in HBSS/10 mM HEPES (pH 7.4). To determine the effect of the compound on TSH induced TSHR activity, cells were incubated for 20 min with the compound in HBSS/HEPES without IBMX and subsequently for 40 min with bovine TSH (Sigma) and the compound in HBSS/HEPES supplemented with 1 mM IBMX at 37 C. The levels of cAMP in cells incubated in HBSS/HEPES without IBMX were subtracted in all experiments. After aspiration of the incubation medium, cells were lysed using lysis buffer of the cAMP-Screen Direct system (Applied Biosystems, Foster City, CA). The cAMP content of the cell lysate was determined using the method described in the manufacturer's protocol. The chemiluminescence signal was measured in a VICTOR3 V 1420 multilabel counter (PerkinElmer, Norwalk, CT). The potencies (EC50 and IC50) of the ligands were obtained from dose-response curves by data analysis with GraphPad Prism 4 for Windows.

Chain of Thyrotropin receptor (Homo sapiens) (P16473 whole entry, looked up): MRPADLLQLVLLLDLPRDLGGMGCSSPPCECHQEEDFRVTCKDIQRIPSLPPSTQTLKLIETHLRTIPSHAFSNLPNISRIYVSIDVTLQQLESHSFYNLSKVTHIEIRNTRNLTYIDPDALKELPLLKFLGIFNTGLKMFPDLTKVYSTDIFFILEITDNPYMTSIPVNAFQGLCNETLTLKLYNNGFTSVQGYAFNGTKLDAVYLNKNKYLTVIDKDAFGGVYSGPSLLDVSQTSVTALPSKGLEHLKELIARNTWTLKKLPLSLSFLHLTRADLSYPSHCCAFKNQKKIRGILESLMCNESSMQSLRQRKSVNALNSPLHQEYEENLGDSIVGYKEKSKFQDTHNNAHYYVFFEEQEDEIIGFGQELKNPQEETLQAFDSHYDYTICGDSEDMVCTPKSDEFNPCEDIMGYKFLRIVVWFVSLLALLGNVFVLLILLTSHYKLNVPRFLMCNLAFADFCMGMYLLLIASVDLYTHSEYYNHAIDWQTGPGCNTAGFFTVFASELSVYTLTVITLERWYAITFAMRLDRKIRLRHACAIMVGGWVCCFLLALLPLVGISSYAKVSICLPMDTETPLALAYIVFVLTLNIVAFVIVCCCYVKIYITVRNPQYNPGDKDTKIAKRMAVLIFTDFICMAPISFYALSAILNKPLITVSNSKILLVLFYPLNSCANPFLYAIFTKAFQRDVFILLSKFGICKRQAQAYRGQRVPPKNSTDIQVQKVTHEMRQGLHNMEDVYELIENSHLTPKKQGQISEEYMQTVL

Q: Which outcome does the source give for `COc1ccc(C2Nc3ccccc3C(=O)N2Cc2ccccc2)cc1COc1c(C)cccc1C` (stereo unspecified) here?
A: inactive

Q: With `COc1ccc(C2Nc3ccccc3C(=O)N2Cc2ccco2)cc1CSc1c(C)cccc1C` (stereo unspecified) as the compound, how does the IC50 read?
A: 9900 nM (active)

Q: With `COc1ccc(C2Nc3ccccc3C(=O)N2Cc2cccs2)cc1COc1c(C)cccc1C` (stereo unspecified) as the compound, how does the IC50 read?
A: 1000 nM (active)

Q: Which IC50 does the source give for `COc1ccc(C2Nc3ccccc3C(=O)N2Cc2ccco2)cc1COc1c(C)cc(NC(C)=O)cc1C` (stereo unspecified) here?
A: 2300 nM (active)

Q: For `COc1ccc(C2Nc3ccccc3C(=O)N2Cc2ccc(C)o2)cc1COc1c(C)cccc1C` (stereo unspecified), which IC50 is on record?
A: 2300 nM (active)

Q: With `COc1ccc(C2Nc3cccc(O)c3C(=O)N2Cc2ccco2)cc1COc1c(C)cc(NC(C)=O)cc1C` (stereo unspecified) as the compound, how does the outcome read?
A: inactive

Q: For `COc1ccc(C2Nc3ccccc3C(=O)N2Cc2cccnc2)cc1COc1c(C)cccc1C` (stereo unspecified), which IC50 is on record?
A: 3500 nM (active)

Q: `COc1ccc(C2Nc3ccccc3C(=O)N2Cc2ccccn2)cc1COc1c(C)cccc1C` (stereo unspecified) was tested. Which outcome did it give?
A: inactive

Q: With `CCc1cccc(CC)c1OCc1cc(C2Nc3ccccc3C(=O)N2Cc2ccco2)ccc1OC` (stereo unspecified) as the compound, how does the IC50 read?
A: 22300 nM (active)

Q: `COc1ccc(C2Nc3ccccc3C(=O)N2Cc2ccco2)cc1COc1ccccc1C` (stereo unspecified) was tested. Which outcome did it give?
A: inactive

Q: For `Cc1cccc(C)c1OCc1cccc(C2Nc3ccccc3C(=O)N2Cc2ccco2)c1` (stereo unspecified), which IC50 is on record?
A: 1900 nM (active)
